Experimental data reported in the supplement of paper PMC7366291.
Where a name gives a salt, the structure may show the parent alone. ± gives the standard deviation or the standard deviation of the averaged measurements.

Tests used:
Details in all cases: 25 µM; exposure: 24-48 hpf
[1] = tested on: Danio rerio Tg(wt1b:EGFP) embryo, pronephros; assay: glomerular separation, fold change vs DMSO control; higher = glomeruli further apart (abnormal)
Outline: (§1)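 Dechorionated Tg(wt1b:EGFP) zebrafish embryos were kept from 24 to 48 hpf at 28.5°C in HEPES-buffered E3 containing 0.003% PTU, 0.5% DMSO and 25 μM compound. The pronephroi were then imaged from the dorsal side in agarose-filled 96-well plates at 470 nm with 10 z-slices, and 16 reference points were placed by hand on maximum projections in Fiji so that a macro could calculate distances and angles. Values lying more than 2 SD from the mean of a feature were discarded. Every feature is given as a fold change against the mean of DMSO-treated embryos from the same day.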

[2] = tested on: Danio rerio Tg(wt1b:EGFP) embryo, pronephros; assay: glomerular width (mean of left and right), fold change vs DMSO control; higher = wider glomerulus
Outline: as §1

[3] = tested on: Danio rerio Tg(wt1b:EGFP) embryo, pronephros; assay: fraction of imaged embryos annotated as normal kidney; higher = less nephrotoxic; extreme values may be limits of the assay
Outline: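 From 24 to 48 hpf at 28.5°C, dechorionated Tg(wt1b:EGFP) zebrafish embryos in 12-well plates were kept in 5 mM HEPES-buffered E3 with 0.003% PTU, 0.5% DMSO and 25 μM compound. Pronephroi were imaged by widefield fluorescence at 470 nm and judged by eye from maximum projections. Reported is the proportion of embryos per treatment in the normal-kidney category.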

[4] = tested on: Danio rerio Tg(wt1b:EGFP) embryo, pronephros; assay: pronephric angle neck segment to proximal convoluted tubule (mean of left and right), fold change vs DMSO control; higher = larger pronephric angle
Outline: as §1

| SMILES | glomerular separation [1] | glomerular width [2] | fraction of imaged embryos annotated as normal kidney [3] | pronephric angle neck segment [4] |
| --- | --- | --- | --- | --- |
| Nc1cc(-c2ccncc2)c[nH]c1=O [Amrinone] | 0.609 ± 0.23 | 1.01 ± 0.036 | 0.917 | 0.969 ± 0.014 |
| N=C(N)NC(=O)Cc1c(Cl)cccc1Cl [Guanfacine hydrochloride] | 0.827 ± 0.15 | 1.08 ± 0.1 | 0.583 | 0.978 ± 0.025 |
| CC(=O)SCC(Cc1ccccc1)C(=O)NCC(=O)OCc1ccccc1 (stereo unspecified) [Racecadotril] | 1.45 ± 0.84 | 0.819 ± 0.085 | 0.167 | 1.365 ± 0.013 |
| O=C(N[C@H](CO)[C@H](O)c1ccc([N+](=O)[O-])cc1)C(Cl)Cl [Chloramphenicol] | 1.33 ± 0.57 | 0.954 ± 0.035 | 1 | 0.935 ± 0.052 |
| NS(=O)(=O)c1cc2c(cc1Cl)NC(C(Cl)Cl)NS2(=O)=O (stereo unspecified) [Trichlormethiazide] | 0.873 ± 0.36 | 0.992 ± 0.012 | 0.75 | 0.899 ± 0.015 |
| Cc1c(OCC(F)(F)F)ccnc1C[S+]([O-])c1nc2ccccc2[nH]1 (stereo unspecified) [Lansoprazole] | 1.25 ± 0.57 | 0.949 ± 0.04 | 0.333 | 1.17 ± 0.034 |
| NS(=O)(=O)c1cc2c(cc1Cl)N=CNS2(=O)=O [Chlorothiazide] | 0.855 ± 0.11 | 1.07 ± 0.043 | 0.75 | 0.99 ± 0.057 |
| CN1CCCN(C(c2ccccc2)c2ccc(Cl)cc2)CC1 (stereo unspecified) [Homochlorcyclizine dihydrochloride] | 1.08 ± 0.45 | 0.975 ± 0.015 | 1 | 1.013 ± 0.0017 |
| COc1ccccc1OCC(O)CN1CCN(CC(=O)Nc2c(C)cccc2C)CC1 (stereo unspecified) [Ranolazine] | 0.739 ± 0.33 | 1.021 ± 0.0091 | 0.833 | 1.01 ± 0.029 |
| Cc1c(O)cccc1C(=O)N[C@@H](CSc1ccccc1)[C@H](O)CN1C[C@H]2CCCC[C@H]2C[C@H]1C(=O)NC(C)(C)C [Nelfinavir mesylate] | 0.563 ± 0.13 | 1.05 ± 0.017 | 1 | 0.954 ± 0.03 |
| Clc1ccc(C(c2ccccc2Cl)C(Cl)Cl)cc1 (stereo unspecified) [Mitotane] | 0.566 ± 0.18 | 0.969 ± 0.038 | 0.909 | 1.05 ± 0.049 |
| O=C1c2cccc(O)c2C(=O)c2c(O)cccc21 [1,8-Dihydroxyanthraquinone] | 1.16 ± 0.45 | 1 ± 0.04 | 0.917 | 1.03 ± 0.036 |
| O=C(O)c1cc(/N=N/c2ccc(S(=O)(=O)Nc3ccccn3)cc2)ccc1O [Sulfasalazine] | 0.959 ± 0.28 | 1.02 ± 0.016 | 0.917 | 0.999 ± 0.034 |
| C[C@H](N[C@@H](CCc1ccccc1)C(=O)O)C(=O)N1CCC[C@H]1C(=O)O [Enalaprilat dihydrate] | 1.03 ± 0.34 | 1 ± 0.012 | 1 | 1.01 ± 0.025 |
| CC(Oc1c(Cl)cccc1Cl)C1=NCCN1 (stereo unspecified) [Lofexidine] | 1.06 ± 0.22 | 0.9921 ± 0.0057 | 0.833 | 0.96 ± 0.028 |
| CCCC1C(=O)N2C(N(C)C)=Nc3ccc(C)cc3N2C1=O (stereo unspecified) [Azapropazone] | 1.16 ± 0.34 | 0.984 ± 0.022 | 0.917 | 1.018 ± 0.0029 |
| CCCC(=O)Nc1ccc(OCC(O)CNC(C)C)c(C(C)=O)c1 (stereo unspecified) [Acebutolol hydrochloride] | 1.43 ± 0.56 | 1.06 ± 0.075 | 0.75 | 0.9596 ± 0.0066 |
| CCn1cc(C(=O)O)c(=O)c2cc(F)c(N3CCN(C)CC3)cc21 [Pefloxacine] | 0.997 ± 0.31 | 1.01 ± 0.021 | 1 | 1.01 ± 0.018 |
| CCCCOC(=O)c1ccc(O)cc1 [Butylparaben] | 1.67 ± 0.4 | 0.994 ± 0.022 | 0.5 | 1.11 ± 0.038 |
| Cn1c(=O)c2[nH]cnc2n(C)c1=O [Aminophylline] | 0.664 ± 0.15 | 0.992 ± 0.021 | 1 | 0.871 ± 0.011 |
| CCCCNc1c(C(=O)OCC)c(C)nc2c1cnn2CC [Tracazolate hydrochloride] | 1.18 ± 0.63 | 0.929 ± 0.072 | 0.917 | 1.06 ± 0.015 |
| COc1cc(NS(=O)(=O)c2ccc(N)cc2)nc(OC)n1 [Sulfadimethoxine] | 1.02 ± 0.48 | 1.04 ± 0.014 | 1 | 1.01 ± 0.021 |
| COCC1=C(C(=O)OC(C)OC(=O)OC(C)C)N2C(=O)[C@@H](NC(=O)/C(=N\OC)c3csc(N)n3)[C@H]2SC1 (stereo partly specified) [Cefpodoxime proxetil] | 1.06 ± 0.52 | 0.893 ± 0.055 | 1 | 1.05 ± 0.054 |
| Cc1cc2cc3c(C)cc(=O)oc3c(C)c2o1 [Trioxsalen] | 0.97 ± 0.24 | 1.019 ± 0.01 | 0.917 | 1.03 ± 0.049 |
| N=C(N)NCCN1CCCCCCC1 [Guanethidine sulfate] | 0.862 ± 0.46 | 1.04 ± 0.04 | 0.917 | 0.958 ± 0.035 |
| O=C(O)CCCC[C@@H]1SC[C@@H]2NC(=O)N[C@@H]21 [Biotin] | 0.993 ± 0.31 | 0.993 ± 0.043 | 0.917 | 1.02 ± 0.066 |
| C[C@H](CCC(=O)O)[C@H]1CC[C@H]2[C@@H]3[C@H](O)C[C@@H]4C[C@H](O)CC[C@]4(C)[C@H]3CC[C@]12C [Chenodiol] | 2.11 ± 0.81 | 0.744 ± 0.025 | 0.333 | 1.04 ± 0.13 |
| CC(=O)N[C@@H](CC(C)C)C(=O)O [N-Acetyl-L-leucine] | 1.02 ± 0.21 | 1.075 ± 0.0078 | 0.917 | 0.993 ± 0.013 |
| C1CCC(C(CC2CCCCN2)C2CCCCC2)CC1 (stereo unspecified) [Perhexiline maleate] | 1.12 ± 0.32 | 0.9631 ± 0.0089 | 0.909 | 1.006 ± 0.00027 |
